The values below come from PubChem BioAssay (EPA / NIEHS).

Several values for one entry are separate records, joined by “and”; a condition that tells them apart may be missing. Equal entries are not always repeated. Where a structure was tested more than once in an assay, its records may differ in their call. Activity calls are given as the source filed them. Rule for the calls: active = hit-call score of the fitted dose curve at least 0.9, where 1 is the maximum; inactive = score below 0.9.

Read-out in assay [1]: Monocyte Chemoattractant Protein-1 (MCP1), CCL2 (gene 6347)
In words: BSK_hDFCGF_MCP1: BioMAP Diversity Plus: hDFCGF Assay for Monocyte Chemoattractant Protein-1 (MCP1) Biomarker Activity (AID 2284285). Conditions: primary human foreskin fibroblasts. Put shortly: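 MCP-1 ELISA readout was taken 24 hours after dosing primary human dermal fibroblasts in the hDFCGF system, with DMSO as baseline. Parallel sulforhodamine B staining of total protein tracked overt cytotoxicity.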

Read-out in assay [2]: Vascular cell adhesion molecule 1 (VCAM1), VCAM1 (gene 7412)
In words: BSK_IMphg_VCAM1: BioMAP Diversity Plus: IMphg Assay for Vascular cell adhesion molecule 1 (VCAM1) Biomarker Activity (AID 2284286). To be noted: primary human endothelial cells with macrophages. Summed up:
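ELISA read-out of VCAM-1 on venular endothelial cell/macrophage co-cultures at 24 h post-treatment, with DMSO as baseline and positive-direction fitting. Parallel sulforhodamine B total-protein staining (560 nm) served as the overt cytotoxicity measure.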

Read-out in assay [3]: Intercellular Adhesion Molecule 1 (ICAM1), ICAM1 (gene 3383)
In words: BSK_hDFCGF_ICAM1: BioMAP Diversity Plus: hDFCGF Assay for Intercellular Adhesion Molecule 1 (ICAM1) Biomarker Activity (AID 2284287). To be noted: primary human foreskin fibroblasts. Summed up: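 ICAM-1 ELISA readout 24 h after dosing, DMSO as baseline, in human dermal foreskin fibroblast cultures. Cytotoxicity checked in parallel wells by SRB staining (0.1% SRB, 10% TCA fixation, 560 nm).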

Read-out in assay [4]: CD40, CD40 (gene 958)
In words: BSK_IMphg_CD40: BioMAP Diversity Plus: IMphg Assay for CD40 Biomarker Activity (AID 2284288). To be noted: primary human endothelial cells with macrophages. Put shortly: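 ELISA read-out of cell-surface CD40 at 24 h in human venular endothelial cell/macrophage co-cultures. Activity fitted in the positive direction against DMSO; parallel SRB staining (560 nm) gauges overt cytotoxicity.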

Read-out in assay [5]: Interleukin-1 alpha (IL1a), IL1A (gene 3552)
In words: BSK_IMphg_IL1a: BioMAP Diversity Plus: IMphg Assay for Interleukin-1 alpha (IL1a) Biomarker Activity (AID 2284290). Conditions: primary human endothelial cells with macrophages. Put shortly:
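IL-1α is quantified by ELISA at 24 h in the endothelial/macrophage IMphg co-culture, with gain of signal fitted relative to DMSO. Parallel SRB total-protein staining flags overt toxicity.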

Read-out in assay [6]: E-selectin (Homo sapiens) (UniProt P16581)
In words: BSK_IMphg_ESelectin: BioMAP Diversity Plus: IMphg Assay for Eselectin Biomarker Activity (AID 2284291). To be noted: primary human endothelial cells with macrophages. Summed up:
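Analysed against DMSO baseline in the positive fitting direction, this endpoint is an ELISA read of E-selectin. It comes from human venular endothelial cells co-cultured with macrophages, sampled 24 h post-dose.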

Assay [7] can be described thus: BSK_IMphg_SRB: Viability Assessment in the BioMAP Diversity Plus: IMphg Assay (AID 2284292).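 Note: measured one day after compound addition.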 Conditions: primary human endothelial cells with macrophages. Put shortly: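 SRB viability endpoint: cultures of human endothelial cells plus macrophages fixed with 10% TCA, stained with 0.1% SRB, read at 560 nm 24 h post-dosing. Only gain-of-signal fitted, relative to DMSO.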

Read-out in assay [8]: Macrophage colony-stimulating factor (MCSF), CSF1 (gene 1435)
In words: BSK_IMphg_MCSF: BioMAP Diversity Plus: IMphg Assay for Macrophage colony-stimulating factor (MCSF) Biomarker Activity (AID 2284293). To be noted: primary human endothelial cells with macrophages. Summed up:
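M-CSF was measured by ELISA in human venular endothelial cell/macrophage co-cultures dosed for 24 hours. Sulforhodamine B staining of parallel cultures assessed cytotoxicity; data fitted against DMSO baseline.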

Read-out in assay [9]: Interleukin-10 (IL10), IL10 (gene 3586)
In words: BSK_IMphg_IL10: BioMAP Diversity Plus: IMphg Assay for Interleukin-10 (IL10) Biomarker Activity (AID 2284294). Conditions: primary human endothelial cells with macrophages. Summed up:
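IL-10 read by ELISA after 24 h chemical exposure of primary human venular endothelial cell/macrophage cocultures, with DMSO as baseline. Parallel SRB staining (560 nm) gauged overt cytotoxicity.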

Assay [10] in a line: BSK_IMphg_SRB.Mphg: Macrophage Viability Assessment in the BioMAP Diversity Plus: IMphg Assay (AID 2284295). To be noted: primary human endothelial cells with macrophages. Summed up:
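Cytotoxicity read-out: parallel cultures fixed with 10% TCA, stained with 0.1% sulforhodamine B, read at 560 nm. System combines venular endothelium and macrophages; sampled 24 h post-dosing, fitted positively relative to DMSO control.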

Read-out in assay [11]: Thrombomodulin, THBD (gene 7056)
In words: BSK_LPS_Thrombomodulin: BioMAP Diversity Plus: LPS Assay for Thrombomodulin Biomarker Activity (AID 2284296). To be noted: primary human HUVEC with PBMC. Summed up: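 Thrombomodulin on the surface of LPS-activated endothelial/PBMC co-cultures was quantified by ELISA at 24 hours post-dosing, with DMSO as baseline. Parallel SRB total-protein staining flagged overt cytotoxicity.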

Read-out in assay [12]: CD69, CD69 (gene 969)
In words: BSK_LPS_CD69: BioMAP Diversity Plus: LPS Assay for CD69 Biomarker Activity (AID 2284303). To be noted: primary human HUVEC with PBMC. Put shortly: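 CD69 surface levels were read by ELISA after 24 h chemical treatment of an LPS-stimulated HUVEC plus PBMC co-culture; positive-direction fit against DMSO vehicle.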

Read-out in assay [13]: TIMP metallopeptidase inhibitor 2 (TIMP2), TIMP2 (gene 7077)
In words: BSK_hDFCGF_TIMP2: BioMAP Diversity Plus: hDFCGF Assay for TIMP metallopeptidase inhibitor 2 (TIMP2) Biomarker Activity (AID 2284289). Conditions: primary human foreskin fibroblasts. Summed up:
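Primary human foreskin fibroblasts in the hDFCGF system, dosed for 24 h; TIMP-2 level measured by ELISA, fitted in the positive direction against DMSO; cytotoxicity checked in parallel by sulforhodamine B total protein staining.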

E-selectin (Homo sapiens), sequence (P16581 whole entry, looked up): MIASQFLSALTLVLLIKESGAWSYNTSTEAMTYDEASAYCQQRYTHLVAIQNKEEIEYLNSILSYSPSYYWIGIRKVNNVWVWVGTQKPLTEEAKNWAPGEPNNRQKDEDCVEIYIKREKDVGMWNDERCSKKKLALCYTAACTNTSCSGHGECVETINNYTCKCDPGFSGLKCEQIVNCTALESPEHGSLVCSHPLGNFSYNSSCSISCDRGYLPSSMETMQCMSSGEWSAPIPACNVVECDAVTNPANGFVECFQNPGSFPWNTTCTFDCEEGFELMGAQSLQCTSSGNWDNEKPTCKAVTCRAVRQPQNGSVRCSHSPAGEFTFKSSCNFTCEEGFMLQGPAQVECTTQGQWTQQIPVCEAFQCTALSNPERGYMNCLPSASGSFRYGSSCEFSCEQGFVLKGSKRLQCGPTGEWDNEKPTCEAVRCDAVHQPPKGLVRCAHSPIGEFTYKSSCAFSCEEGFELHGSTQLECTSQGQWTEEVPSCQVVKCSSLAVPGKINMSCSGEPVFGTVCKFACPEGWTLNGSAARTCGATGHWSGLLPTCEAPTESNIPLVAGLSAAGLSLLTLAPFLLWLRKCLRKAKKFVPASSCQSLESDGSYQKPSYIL

The AC50 is the midpoint of the concentration-response curve, whichever way the signal moves. As for `O=C(O)C=C(C(F)(F)F)C(F)(F)F`, the AC50 was 2.31 µM (active) in assay [1]; 30 µM (active) in [2]; 20.2 µM (active) and 18 µM (active) in assay [6]; 12.8 µM (active) and 11.3 µM (active) in assay [9]; 1.97 µM (active) in assay [11]. In addition, the outcome in assay [1], in assay [2], in [3], in [4], in [5] and in assay [7] was inactive. Moreover, the result in [8], in [10], in assay [11] and in assay [12] was inactive.

`C=CC(=O)OCC(F)(F)C(F)(F)C(F)(F)C(F)(F)COC(=O)C=C`: the AC50 in assay [1] was 7.35 µM (active) and 7.89 µM (active); in assay [2], 30.4 µM (active) and 23.4 µM (active); in assay [3] it was 10.6 µM (active) and 10.3 µM (active); in assay [4], 18.8 µM (active) and 25 µM (active); in assay [5], 30 µM (active); in [9] it was 24.4 µM (active) and 33.7 µM (active). Further, the AC50 in assay [10] is 21.5 µM (active) and 51.8 µM (active); in [11], 51.4 µM (active); in assay [12], 8.63 µM (active) and 9.41 µM (active). The outcome in [5], in assay [8] and in assay [11] was inactive.

For the compound `FC(F)(I)C(F)(F)C(F)(F)C(F)(F)I`, the AC50 is 52.1 µM (active) and 46.6 µM (active) and 47 µM (active) in assay [1]; 54 µM (active) in [2]; 49.8 µM (active) and 46 µM (active) and 53.4 µM (active) in [3]; 46 µM (active) in [13]; 30 µM (active) and 19.6 µM (active) in assay [8]; 30 µM (active) in [9]. Further, the AC50 in assay [10] is 47.8 µM (active) and 45.9 µM (active); in assay [11], 45.8 µM (active). Also, the outcome in assay [2], in assay [4], in assay [13], in [5], in assay [6] and in assay [8] was inactive. Further, the outcome in [9], in assay [10], in assay [11] and in assay [12] was inactive.

Regarding `FC(F)(Br)C(F)(F)C(F)(F)C(F)(F)C(F)(F)C(F)(F)Br`, the result in assay [1], in assay [2], in assay [3], in assay [4], in assay [13] and in [5] was inactive. For the same compound, the result in [8], in [9], in [10], in assay [11] and in assay [12] was inactive.

`OCCCC(F)(F)C(F)(F)C(F)(F)C(F)(F)C(F)(F)C(F)(F)C(F)(F)F`: the AC50 in assay [1] was 16.1 µM (active) and 17.6 µM (active); in assay [2], 54.6 µM (active); in assay [3], 18.3 µM (active) and 20.1 µM (active); in assay [4], 42.5 µM (active) and 53 µM (active); in assay [13], 14.4 µM (active) and 16.8 µM (active); in [8], 45.8 µM (active). The AC50 in [9] is 54.9 µM (active); in [10], 46.3 µM (active); in assay [11] it was 49.4 µM (active) and 45.6 µM (active); in assay [12], 52.1 µM (active) and 51.7 µM (active). For the same compound, the outcome in [2], in assay [5], in [8], in assay [9] and in [10] was inactive.

With `N=C(N)C(F)(F)C(F)(F)C(F)(F)C(F)(F)C(F)(F)C(F)(F)C(F)(F)F`, the AC50 was 43.8 µM (active) in assay [1]; 41.4 µM (active) in [2]; 30 µM (active) in assay [3]; 30 µM (active) in [13]; 48.7 µM (active) in assay [11]; 45 µM (active) and 14.9 µM (active) in assay [12]. Besides, the outcome in [1], in [2], in assay [3], in assay [4], in assay [13] and in assay [5] was inactive. Also, the result in [6], in assay [8], in [9], in [10] and in [11] was inactive.

For `FC(F)(F)C(F)(F)C(F)(F)C(F)(F)C(F)(F)C(F)(F)C(F)(F)C(F)(F)CCS`, the AC50 in assay [1] was 1.2 µM (active). The outcome in assay [1], in assay [2], in assay [3], in assay [4], in assay [5] and in assay [8] was inactive. Further, the outcome in assay [9], in [10], in assay [11] and in assay [12] was inactive.

For the compound `FC(F)(F)C(F)(F)C(F)(F)C(F)(F)C(F)(F)CCI`, the result in assay [1], in [2], in assay [3], in assay [4], in assay [13] and in [5] was inactive. In addition, the result in assay [8], in assay [9], in [10], in [11] and in [12] was inactive.

Turning to `Cc1ccc(S(=O)(=O)OCC(F)(F)C(F)(F)C(F)(F)C(F)(F)C(F)(F)C(F)F)cc1`, the AC50 in [1] is 6.75 µM (active) and 3.49 µM (active); in assay [12], 7.94 µM (active). Moreover, the outcome in [2], in assay [3], in assay [4], in assay [13], in [5] and in [7] was inactive. Also, the result in [8], in [9], in assay [10], in assay [11] and in assay [12] was inactive.

For `OCC(F)(F)C(F)(F)C(F)(F)C(F)(F)C(F)(F)C(F)F`, the outcome in assay [1], in assay [2], in assay [3], in assay [4], in [5] and in assay [8] was inactive. Also, the outcome in [9], in assay [10], in assay [11] and in [12] was inactive. Further, the AC50 in assay [4] was 1.79 µM (active); in assay [5] it was 23.4 µM (active); in [10], 0.596 µM (active).

`O=C(O)C(F)(F)C(F)(F)C(F)(F)C(F)(F)C(F)(F)C(F)(F)C(F)(F)C(F)(F)C(F)(F)C(F)(F)C(F)(F)C(F)(F)F`: the outcome in assay [1], in [3], in assay [13], in [5], in [8] and in assay [9] was inactive. The result in [10], in assay [11] and in [12] was inactive. Moreover, the AC50 in [2] is 15.2 µM (active) and 19.4 µM (active); in assay [3] it was 8.71 µM (active); in assay [4], 13.3 µM (active) and 16.4 µM (active).

On to `C=CC(F)(F)C(F)(F)C(F)(F)C(F)(F)C(F)(F)C(F)(F)C(F)(F)C(F)(F)C=C`, for which the result in assay [1], in assay [2], in [3], in assay [4], in [13] and in assay [5] was inactive. Moreover, the result in assay [7], in [8], in [9], in assay [10], in assay [11] and in assay [12] was inactive.
